Inconclusive results are not listed. Unmarked numbers belong to inactive results. Calls come from the whole dose curve; as a rule, active = well fitted cell-killing curve with a large enough effect; inconclusive = small, poorly fitted or top-dose-only effect, or effect the other way; inactive = flat fitted curve, though single readings scatter.
Test: Cell Viability - HUV-EC-C (AID 542); note: nearly all actives have a fitted effect of over 35% in size
Conditions: HUV-EC-C endothelial cell viability, qHTS; series mostly up to 92.2 µM; activity change, negative = cytotoxicity: at the top concentration
Outline: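 HUV-EC-C normal human vascular endothelial cells, 1000 cells/well, pre-incubated 5 hr at 37 °C, then exposed to compounds for 40 hr at 37 °C in complete medium. Viability measured as intracellular ATP by CellTiter-Glo luminescence; AC50 from Hill fits.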
% is set by controls: 0 for no effect and ±100 for the full control effect.

| Compound | activity change, negative = cytotoxicity |
| --- | --- |
| CC(C)N(C)C | 0.127% |
| CC(=O)c1cccc([N+](=O)[O-])c1 | 0.12% |
| CC(=O)OCCC(C)C | -5.09% |
| CCN(Cc1ccccc1)c1ccccc1 | 9.57% |
| Cc1ccc(C#N)cc1 | 4.48% |
| Cc1ccccc1Br | -3.37% |
| O=P(O)(OCc1ccccc1)OCc1ccccc1 | 6.82% |
| C=CCCC | -2.69% |
| CC(C)Nc1ccccc1 | 3.89% |
| Cc1ccc(Br)cc1 | 5.45% |
| S=C([S-])NCCNC(=S)[S-].[Zn+2] | 8.82% |
| CC(C=O)Cc1ccc(C(C)(C)C)cc1 (stereo not given) | 7.46% |
| CCCCCCCN | -9.64% |
| CC(C)C(C)C | 0.235% |
| CC(C)(C)c1ccc(OCC2CO2)cc1 (stereo not given) | -16.6% |
| Cc1ccc2c(c1[N+](=O)[O-])C(=O)c1ccccc1C2=O | 12.2% |
| CCCCCCO | -4.45% |
| O=C(O)c1ccccc1Cl | 0.744% |

| Compound | activity change, negative = cytotoxicity |
| --- | --- |
| Nc1cc(Cl)c([N+](=O)[O-])cc1O | -3.93% |
| COCCOC(=O)c1ccccc1C(=O)OCCOC | 9.38% |
| OCCO | 5.59% |
| CCC(C)=O | 10.4% |
| Nc1cc(S(=O)(=O)O)ccc1O | -5.7% |
| O=CNc1ccccc1 | -11.9% |
| C=C(C)C(=O)OCC(C)C | 8.86% |
| CC(=O)c1ccc([N+](=O)[O-])cc1 | -3.43% |
| Nc1cc([N+](=O)[O-])ccc1C(=O)O | 2.66% |
| C=CCCCCCCC=C | -14.8% |
| CC(C)CCOC(=O)/C=C/c1ccccc1 | 8.31% |
| ClCCl | 13.4% |
| CO[Si](CCCNCCC[Si](OC)(OC)OC)(OC)OC | 10.4% |
| Cc1ccc(N(C)C)cc1 | -2.57% |
| COC(=O)CCCC(=O)OC | 6.84% |
| CCCCN(CCO)CCCC | 0.744% |
| CCOC(=O)C(C)C(C)=O (stereo not given) | 8% |
